KDM5B inhibitor: Primary screen for KDM5B Histone Demethylases FDH-coupled qHTS; Lysine-specific demethylase 5B (Homo sapiens), Q9UGL1; KDM5B demethylase, FDH-coupled NADH fluorescence (FDH is formaldehyde dehydrogenase); Potency, µM (titrated, usually from 57.7 µM), hits mostly inhibitors; 220,000 tested, 2.6% active; active = well fitted inhibition curve with a large enough effect; note: nearly all actives have a fitted effect of over 70% in size
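Inhibition is measured as reduced NADH fluorescence generation from FDH coupling to formaldehyde release. Truncated KDM5BΔAP at 200 nM final acts on H3K4me3 peptide (12.5 µM in substrate mix) in pH 7.5 HEPES buffer with Tween-20, 30 min, room temperature.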
Large screens that a line does not name were inactive. The sample as a whole holds a higher share of hits than the screen did.

CCCNC(=O)Cn1ccn2nc3c(c2c1=O)CCCC3	none
Cc1cc(=O)n(CC(=O)Nc2ccc(Br)cc2F)c(N2CCc3ccccc3C2)n1	KDM5B inhibitor 14.1µM
COC(=O)Cn1c(=O)c2c(nc(-n3nc(C)cc3C)n2Cc2cccc(C)c2)n(C)c1=O	none
CCOc1ccccc1-c1noc(-c2nnn3c2COC(c2ccc(C)cc2C)C3)n1 (configuration not stated)	none
Cc1cccc(NC(=O)CC(C)c2ccccc2)c1 (configuration not stated)	none
Cc1cc(NC(=O)C(C)(C)C)cc(-c2nc3ncccc3o2)c1O	none
COc1ccc(-c2onc(C)c2C(=O)NCCSCc2ccco2)cc1	KDM5B inhibitor 22.4µM
Cc1ccc(C2C3=C(CC(C)(C)CC3=O)Nc3nc(N)[nH]c(=O)c32)cc1 (configuration not stated)	none
CC(C)n1c(SCc2ccccc2Cl)nc2c1c(=O)[nH]c(=O)n2C	none
Cc1noc2c(NCCN(C)C)cc(-c3ccccc3)nc12	none
NC(=O)C1CCN(C(=O)Cc2cccc(C(F)(F)F)c2)CC1	none
O=C(c1cccs1)N1CCCC(c2nc3c(nnn3Cc3cccc(Cl)c3)c(=O)[nH]2)C1 (configuration not stated)	none
CC(C)NC(=S)N/N=C/C1CCCCC1	none
CC(=O)NC(NC(=S)Nc1ccc(C)cc1)C(Cl)(Cl)Cl (configuration not stated)	none
CCc1sc(C(=O)OCc2ccc(C#N)cc2)cc1C	none
CCOc1nccnc1NC1CCN(C(=O)c2ccc(C)s2)CC1	KDM5B inhibitor 28µM
CN(C)C(=O)c1ccc2c(c1)NC(C)(CCCCc1ccccc1)CO2 (configuration not stated)	none
CCc1noc(-c2ccn3c(CNC(=O)Cc4ccccc4Cl)nnc3c2)n1	KDM5B inhibitor 15.8µM
CSc1ccccc1C(=O)Nc1ccccc1C(C)(C)C	none
Cc1cc2oc(C(=O)NCC(c3ccco3)N3CCCCC3)cc(=O)c2cc1C (configuration not stated)	none
O=c1[nH]c2cc3c(cc2cc1CN1CC[C@H](O)C1)OCO3	KDM5B inhibitor 28µM
O=C1CC(c2ccccc2)N(C(=O)CCc2ccccc2)CCCCCN1 (configuration not stated)	none
CC(C)c1noc(-c2cn(C3CCN(C(=O)c4nccc5ccccc45)C3)nn2)n1 (configuration not stated)	none
O=C(Nc1ccc(F)cc1)N1CC[C@H]2CC(=O)N(c3ccccc3)CC[C@H]2C1	none
CCN1CCCCC12Cc1ccccc1CN(C(=O)C(C)C)C2 (configuration not stated)	none
CCOc1ccc(NC(=O)C(C#N)=C2CCC(C)CC2)cc1 (configuration not stated)	none
CCOc1ccc(C2Cn3nnc(-c4nc(-c5ccsc5)no4)c3CO2)cc1 (configuration not stated)	KDM5B inhibitor 25µM
O=C1NC(=NC2CCCC2)C2(CCCN(CC3CC3)C2)N1c1cc(F)cc(F)c1 (configuration not stated)	none
CCOc1ccccc1CN1CCCN(S(C)(=O)=O)C(c2ccccc2)CC(=O)NCC1 (configuration not stated)	none
Cc1c(-c2nc(-c3ccccc3F)no2)nnn1-c1ccccc1Cl	none
O=S(=O)(N[C@H]1CO[C@H]2[C@@H]1OC[C@@H]2n1nnnc1Oc1ccc(-n2cncn2)cc1)c1cccs1	KDM5B inhibitor 18µM
O=C(NC1CCCCCC1)C1CCN(c2cc(C(F)(F)F)ncn2)CC1	none
Cc1cc(C(=O)NC2CCN(C(=O)C3CC3)CC2)c2ccc(F)cc2n1	none
CCOc1ccc(-n2ccc(=O)c(C(=O)Nc3cc(C(F)(F)F)ccc3Cl)n2)cc1	none
CCOc1ccc(CN2C(=O)c3ccccc3Sc3ccc(C(=O)NCCc4ccccc4)cc32)cc1	none
Cc1ccccc1-c1nc(N2CCOCC2)cc2c1CN(Cc1cnn(C)c1)C2=O	KDM5B inhibitor 40µM
Cc1cc2c(cc1C)CSC(c1ccccc1OC(=O)c1ccc(I)cc1)SC2	none
Cc1cc(C)c(NC(=O)Cc2cccs2)c(Cl)c1	none
CCCC1CN(C(=O)OC(C)(C)C)CCN1 (configuration not stated)	none
CCCn1nc(C(=O)N(C)Cc2ccccc2N2CCCCC2)c2ccccc2c1=O	none
O=C(Nc1ccc(Oc2ccccc2)cc1)O[C@@H]1CO[C@H]2[C@@H]1OC[C@@H]2NCC1CCCCC1	none
Cc1cc(C)c2c(CCCC(=O)O)c(-c3ccccn3)[nH]c2c1	none
CCCn1c(=O)n(CC(=O)Nc2ccccc2-c2ccccc2)c(=O)c2c1nc(C)n2CCOC	none
Cc1cc(C)cc(NC(=O)Cn2ccn3nc4c(c3c2=O)CCCC4)c1	KDM5B inhibitor 35.5µM
COC(=O)c1ccc(CNC(=O)c2cc(-c3ccc(C)cc3)nc3ccccc23)cc1	none
Cn1ncc2c(C(=O)N3CCOCC3)cc(C(C)(C)C)nc21	none

Bioassay records (PubChem BioAssay)
